The campaign covered roughly 5,500 compounds. About 2,000 (36%) were called active. Another 18% or so got no clear call; they are omitted. Rule as the data show it: active = normalized growth mostly below about 0.91 (no sharp cut-off); inconclusive = no clear call, values can overlap the other calls; inactive = mostly above about 0.92. This is one part of the list.
Assay: chemical genetic growth profiling, strain panel (AID 1159580);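 also: tested at 20 µM; growth read once vehicle control cultures reached saturation at 30 °C; 1 = growth at the plate median or of vehicle wells; lower values mean less growth of the strain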
Conditions: growth OD

Measured: normalized growth

CCCCC(=O)O[C@]1(C(=O)CO)[C@@H](C)CC2C3CCC4=CC(=O)C=C[C@]4(C)[C@@]3(F)C(O)C[C@@]21C (some centres undefined)
inactive: S. cerevisiae deletion strains, locus YKL009W, strain mrt4, hits give low values 0.969 | S. cerevisiae deletion strains, locus YKL068W, hits give low values 0.991 | S. cerevisiae deletion strains, locus YKL085W, strain MDH1 (second series), hits give low values 0.987 | S. cerevisiae deletion strains, locus YKL085W, strain MDH1, hits give low values 0.987 | S. cerevisiae deletion strains, locus YKL160W, strain elf1, hits give low values 0.958 | S. cerevisiae deletion strains, locus YKL190W, strain CNB1, hits give low values 0.999 | S. cerevisiae deletion strains, locus YKR001C, strain vps1, hits give low values 0.972 | S. cerevisiae deletion strains, locus YKR026C, strain gcn3, hits give low values 0.97 | S. cerevisiae deletion strains, locus YKR091W, strain srl3, hits give low values 0.986 | S. cerevisiae deletion strains, locus YLL001W, strain dnm1, hits give low values 0.919 | S. cerevisiae deletion strains, locus YLL026W, hits give low values 0.964 | S. cerevisiae deletion strains, locus YLL041C, strain sdh2, hits give low values 0.991 | S. cerevisiae deletion strains, locus YLR027C, strain aat2, hits give low values 0.977 | S. cerevisiae deletion strains, locus YLR039C, strain RIC1, hits give low values 1.07 | S. cerevisiae deletion strains, locus YLR058C, strain SHM2, hits give low values 0.95 | S. cerevisiae deletion strains, locus YLR102C, strain apc9, hits give low values 1 | S. cerevisiae deletion strains, locus YLR113W, strain HOG1, hits give low values 0.956 | S. cerevisiae deletion strains, locus YLR221C, strain rsa3, hits give low values 0.993 | S. cerevisiae deletion strains, locus YLR258W, strain gsy2, hits give low values 0.99 | S. cerevisiae deletion strains, locus YLR262C, strain YPT6 (second series), hits give low values 0.948 | S. cerevisiae deletion strains, locus YLR262C, strain YPT6, hits give low values 1.01 | S. cerevisiae deletion strains, locus YLR268W, strain sec22, hits give low values 0.96 | S. cerevisiae deletion strains, locus YLR320W, strain mms22, hits give low values 0.996 | S. cerevisiae deletion strains, locus YLR330W, strain CHS5, hits give low values 0.99 | S. cerevisiae deletion strains, locus YLR342W, strain FKS1 (second series), hits give low values 1 | S. cerevisiae deletion strains, locus YLR342W, strain FKS1, hits give low values 0.973 | S. cerevisiae deletion strains, locus YLR357W, strain rsc2, hits give low values 1 | S. cerevisiae deletion strains, locus YLR370C, strain arc18, hits give low values 0.977 | S. cerevisiae deletion strains, locus YLR371W, strain rom2, hits give low values 0.984 | S. cerevisiae deletion strains, locus YLR384C, strain iki3, hits give low values 0.963 | S. cerevisiae deletion strains, locus YLR418C, strain cdc73, hits give low values 0.973 | S. cerevisiae deletion strains, locus YML016C, strain PPZ1, hits give low values 0.987 | S. cerevisiae deletion strains, locus YML032C, strain rad52, hits give low values 1 | S. cerevisiae deletion strains, locus YML120C, strain ndi1, hits give low values 0.998 | S. cerevisiae deletion strains, locus YML124C, strain tub3, hits give low values 1.01 | S. cerevisiae deletion strains, locus YMR058W, strain fet3, hits give low values 0.981 | S. cerevisiae deletion strains, locus YMR078C, strain ctf18, hits give low values 0.98 | S. cerevisiae deletion strains, locus YMR125W, strain sto1, hits give low values 0.99 | S. cerevisiae deletion strains, locus YMR129W, hits give low values 0.988 | S. cerevisiae deletion strains, locus YMR205C, strain PFK2, hits give low values 0.984 | S. cerevisiae deletion strains, locus YMR223W, strain ubp8, hits give low values 0.974 | S. cerevisiae deletion strains, locus YMR231W, strain pep5, hits give low values 0.979 | S. cerevisiae deletion strains, locus YMR307W, strain GAS1, hits give low values 0.968 | S. cerevisiae deletion strains, locus YNL067W, strain RPL9B, hits give low values 0.964 | S. cerevisiae deletion strains, locus YNL071W, strain lat1, hits give low values 0.918 | S. cerevisiae deletion strains, locus YNL128W, strain TEP1, hits give low values 0.968 | S. cerevisiae deletion strains, locus YNL153C, strain GIM3, hits give low values 0.923 | S. cerevisiae deletion strains, locus YNL183C, strain NPR1, hits give low values 0.933 | S. cerevisiae deletion strains, locus YNL209W, strain ssb2, hits give low values 0.975 | S. cerevisiae deletion strains, locus YNL233W, strain BNI4, hits give low values 0.963 | S. cerevisiae deletion strains, locus YNL248C, strain rpa49, hits give low values 0.967 | S. cerevisiae deletion strains, locus YNL250W, strain rad50, hits give low values 0.978 | S. cerevisiae deletion strains, locus YNL271C, strain bni1, hits give low values 0.971 | S. cerevisiae deletion strains, locus YNL298W, strain CLA4, hits give low values 0.977 | S. cerevisiae deletion strains, locus YNL307C, strain MCK1, hits give low values 0.979 | S. cerevisiae deletion strains, locus YNL322C, strain KRE1 (second series), hits give low values 0.954 | S. cerevisiae deletion strains, locus YNR049C, strain mso1, hits give low values 0.983 | S. cerevisiae deletion strains, locus YNR052C, strain pop2, hits give low values 0.979 | S. cerevisiae deletion strains, locus YOL006C, strain TOP1, hits give low values 0.98 | S. cerevisiae deletion strains, locus YOL012C, strain htz1 1.06 | S. cerevisiae deletion strains, locus YOL147C, strain pex11, hits give low values 0.989 | S. cerevisiae deletion strains, locus YOR001W, strain rrp6, hits give low values 0.938 | S. cerevisiae deletion strains, locus YOR061W, strain CKA2, hits give low values 0.987 | S. cerevisiae deletion strains, locus YOR069W, strain VPS5, hits give low values 0.989 | S. cerevisiae deletion strains, locus YOR070C, strain gyp1, hits give low values 0.986 | S. cerevisiae deletion strains, locus YOR080W, strain dia2, hits give low values 0.965 | S. cerevisiae deletion strains, locus YOR083W, strain WHI5, hits give low values 0.956 | S. cerevisiae deletion strains, locus YOR106W, strain vam3, hits give low values 0.929 | S. cerevisiae deletion strains, locus YOR136W, strain idh2, hits give low values 0.979 | S. cerevisiae deletion strains, locus YOR144C, strain elg1, hits give low values 0.994 | S. cerevisiae deletion strains, locus YOR184W, strain ser1, hits give low values 0.984 | S. cerevisiae deletion strains, locus YOR231W, strain MKK1, hits give low values 0.976 | S. cerevisiae deletion strains, locus YOR265W, strain rbl2, hits give low values 0.981 | S. cerevisiae deletion strains, locus YOR270C, strain vph1, hits give low values 0.88 | S. cerevisiae deletion strains, locus YOR290C, strain snf2, hits give low values 1.01 | S. cerevisiae deletion strains, locus YOR316C, strain cot1, hits give low values 0.988 | S. cerevisiae deletion strains, locus YPL051W, strain arl3, hits give low values 0.993 | S. cerevisiae deletion strains, locus YPL055C, strain LGE1, hits give low values 0.975 | S. cerevisiae deletion strains, locus YPL078C, strain atp4, hits give low values 0.927 | S. cerevisiae deletion strains, locus YPL106C, strain sse1, hits give low values 1.01 | S. cerevisiae deletion strains, locus YPL240C, strain hsp82, hits give low values 0.967 | S. cerevisiae deletion strains, locus YPL241C, strain CIN2, hits give low values 1 | S. cerevisiae deletion strains, locus YPL256C, strain CLN2, hits give low values 0.973 | S. cerevisiae deletion strains, locus YPR119W, strain clb2, hits give low values 0.993 | S. cerevisiae deletion strains, locus YPR141C, strain kar3, hits give low values 0.968 | S. cerevisiae deletion strains, locus YPR163C, strain tif3, hits give low values 0.985 | S. cerevisiae deletion strains, locus YPR167C, strain met16, hits give low values 0.984 | S. cerevisiae deletion strains, strain wtn01, hits give low values 0.992 | S. cerevisiae strains, strain wild type, hits give low values 0.985

Source: PubChem BioAssay AID1159580 (chemical genetic matrix, 2015)
